# This is a sample that favours compounds with a hit; in the whole collection about 9.8% have one here.
# HTT aggregate – inhibitors of mutant huntingtin aggregate formation in PC12 cells; PC12 HttQ103-GFP aggregates, Acumen cytometry, 40 h; Potency, µM (series often up to 46.1 µM), for inactives: at the highest dose activity change, negative = inhibition, most hits filed as inhibitors; 220,000 tested, 1.1% active; AID 1688; also: potency is read from the fitted curve at half-maximal effect; % is scaled to controls: 0 for no effect and ±100 for the full control effect; nearly all actives have a fitted effect of over 60% in size
#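 Using laser scanning cytometry, GFP-positive aggregates were counted after lysis of PC12 cells induced with 100 nM tebufenozide to express HTT exon 1 Q103–GFP. Compounds were tested in titration.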
# ALDH1A1 block – blocks purified human ALDH1A1 activity; Potency, µM (doses to about 75.3 µM), for inactives: at the top dose activity, negative = inhibition, usual class: inhibitors; Purified ALDH1A1, NADH fluorescence, propionaldehyde substrate; 220,000 tested, 7.3% active; AID 1030; P00352; active = well fitted inhibition curve with a large enough effect, not every such curve was filed as active; inconclusive = small, poorly fitted or top-dose-only effect, or another doubt; inactive = no such curve, though single readings can be large or run the other way;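 also: potency is read from the fitted curve at half-maximal effect; plate controls were no enzyme wells and a reference inhibitor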
# KDM4E inh – inhibitors of human JMJD2E histone demethylase | JMJD2E catalytic domain, FDH-coupled NADH fluorescence (FDH is formaldehyde dehydrogenase) | Potency, µM (titrated, usually from 57.1 µM), for inactives: top-dose activity change, negative = inhibition, usual class: inhibitors | 230,000 tested, 1.6% active | AID 2147; active = well fitted inhibition curve with a large enough effect, not every such curve was filed as active; inconclusive = small, poorly fitted or top-dose-only effect, or another doubt; inactive = no such curve, though single readings can be large or run the other way;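 also: potency is read from the fitted curve at half-maximal effect; 0% = wells with enzyme and -100% = buffer wells without enzyme; nearly all actives have a fitted effect of over 50% in size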
# Target sequence (B2RXH2 1-337 limits assumed): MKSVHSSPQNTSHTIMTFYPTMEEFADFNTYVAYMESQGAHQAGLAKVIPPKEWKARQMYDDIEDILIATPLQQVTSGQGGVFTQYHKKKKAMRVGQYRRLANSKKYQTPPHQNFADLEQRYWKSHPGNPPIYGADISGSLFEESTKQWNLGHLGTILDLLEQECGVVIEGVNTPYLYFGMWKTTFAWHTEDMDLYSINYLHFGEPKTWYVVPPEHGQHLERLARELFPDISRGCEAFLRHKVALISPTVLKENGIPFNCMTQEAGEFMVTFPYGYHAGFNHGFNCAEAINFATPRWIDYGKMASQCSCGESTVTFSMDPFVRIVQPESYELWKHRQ
# CBFb-RUNX1 inh – blocks binding between human CBF-beta and RUNX1; Q01196+Q13951; AlphaScreen CBFb-His/RUNX1-biotin binding, biochemical; Potency, µM (top dose mostly 59.8 µM), inactives show top-dose activity, negative = inhibition, actives largely listed as inhibitors; 230,000 tested, under 10 active; AID 1477; also: % of control where 0% means no effect
#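 CBFb-His/RUNX1-biotin, 30 nM each, preincubated 20 min RT; compound 15 min RT; Ni + streptavidin beads 50 ng each, 90 min RT; AlphaScreen read.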
# HPGD inh – HPGD (human) dehydrogenase inhibition | AID 894 | 150,000 tested, 4.3% active | purified HPGD, NADH fluorescence kinetic, PGE2 substrate | Potency, µM, inactives show at the highest dose activity change, negative = inhibition, hits mostly inhibitors | P15428; active = well fitted inhibition curve with a large enough effect, not every such curve was filed as active; inconclusive = small, poorly fitted or top-dose-only effect, or another doubt; inactive = no such curve, though single readings can be large or run the other way; also: potency is read from the fitted curve at half-maximal effect; % is scaled to controls: 0 for no effect and ±100 for the full control effect
#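 20 nM HPGD preincubated 15 min at room temperature with compound in 50 mM Tris-HCl pH 8, 0.01% Tween 20. Started with 1 mM NAD+ and 30 uM prostaglandin E2; NADH fluorescence (360/450 nm) read 5 times over 30-s intervals, last minus first.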
# HTT cytoprotect – Huntington cell model cytoprotection by ATP luminescence; PC12 HTT-Q103 induced, cytoprotection, ATP luminescence, 40 h; Potency, µM (titrated, usually from 56.4 µM), for inactives: cytoprotection (ATP increase), actives largely listed as activators; 230,000 tested, 0.14% active; AID 1471; also: potency is read from the fitted curve at half-maximal effect; % of control where 0% means no effect; nearly all actives have a fitted effect of over 45% in size
#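 Quantitative HTS on tebufenozide-induced (100 nM) PC12 cells expressing HTTQ103 exon 1–GFP; compounds tested as a concentration series; survival measured via cellular ATP.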
# Numbers without * were called inactive; ? = inconclusive; nt = no result given; [ ] = dose if it differs, or a comment. Unless noted, calls follow the shape of the dose curve; as a rule, active = well fitted curve in the direction sought with a large enough effect; inconclusive = small, poorly fitted or top-dose-only effect, or another doubt; inactive = no such curve, though single readings can be large; an effect the other way counts as inactive or inconclusive.
SMILES,HTT aggregate,ALDH1A1 block,KDM4E inh,CBFb-RUNX1 inh,HPGD inh,HTT cytoprotect
COc1cc(/C=C/C(=O)O)cc(S(=O)(=O)Nc2ccccc2Oc2ccccc2)c1OC,-1%[9.22 µM],nt,5%,3%,nt,7%[10 µM]
CN(CCO)c1ccc([N+](=O)[O-])cc1C(=O)O,-2%,22µM*,-5%,2%,-20%,-1%[10 µM]
COCCCNC(=S)Nc1cccc(SC)c1,-14%[9.22 µM],nt,-2%,2%,nt,6%[10 µM]
Cc1n[nH]c(=S)n1/N=C/c1ccc(OCc2ccc(Cl)cc2)cc1,?,0%,-2%,2%,7.9µM*,-18%
O=C(Cc1cnn(-c2ccccc2)c1)c1ccc(O)c(O)c1O,7%,3.2µM*,13µM*,-20%,28µM*,-2%
CC(SCC(=O)NC(C)C1CC2CCC1C2)C(=O)O (stereo unspecified),16%,-8%,-3%,7%,-8%,0.89µM*
CC1(C)Cc2nc3sc4c(NCCO)ncnc4c3cc2CS1,0%[9.22 µM],nt,?,-14%,nt,0%[10 µM]
Nc1nnc(N2CCCCC2)s1,11%,25µM*,-14%,9%,-1%,12%[10 µM]
COc1ccc2cc(C(=O)CCC(=O)O)ccc2c1,nt,?,nt,nt,?,-6%[10 µM]
NCCCC[C@H](NC(=O)C1CCNCC1)c1nnc(CN)o1,2%[9.22 µM],0%,6%,9%,nt,-8%[10 µM]
CCOC(=O)C1=NNC2C(=O)N(Cc3ccccc3)C(=O)C12 (stereo unspecified),-4%[9.22 µM],nt,6%,16%,nt,-45%[10 µM]
CCOC(=O)c1c(NC(=O)CC2SC(N)=NC2=O)sc2c1CCC(C)C2 (stereo unspecified),?,16µM*,3%,3%,-24%,29%[10 µM]
CN(C(=S)Nc1ccccc1)c1ccccc1,-1%,1%,-4%,10%,-17%,nt
Cc1ccc(C(=O)CNc2cccc([N+](=O)[O-])c2)cc1,11%,13µM*,-16%,0%,nt,-27%
COc1ccc(CC(=O)Nc2cc(C)on2)cc1,3%,0%,?,1%,-6%,11%
O=C(NCc1cccnc1)c1ccc(NC(=O)c2ccco2)cc1,-10%,10%,11%,5%,-8%,19%[10 µM]
CN(C)C(=O)C1CCN(Cc2c[nH]c3ccccc23)CC1,nt,14%[13.5 µM],nt,nt,0%,3%[10 µM]
O=C(CC(Nc1ccccc1Cl)C(=O)OCC(=O)c1cccs1)c1ccccc1 (stereo unspecified),0%,25µM*,-9%,8%,-20%,-24%
NC(=O)c1cnn(-c2cc(Oc3ccccc3)ncn2)c1N,-8%[9.22 µM],0%,-3%,6%,nt,-4%[10 µM]
CC(/C=N\N1CCN(c2ccc(Cl)cc2)CC1)=C\c1ccccc1,14%,9%,-2%,8%,-11%,3.2µM*
CN(C)c1cc[n+](CC(=O)Nc2c(Cl)cc(Cl)cc2Cl)cc1,2%[9.22 µM],6%,4%,-1%,nt,9%[10 µM]
CC(=NCc1cccc(Cl)c1)c1nc(-c2ccco2)oc1O,?,18µM*,8%,1%,-15%,nt
CC(=O)c1cc(F)c(N2CCN(CCC#N)CC2)cc1C,-9%,28µM*,3%,-1%,-13%,0%[10 µM]
CC(c1ccon1)N(C)Cc1cn(C)nc1-c1ccc2c(c1)OCCO2 (stereo unspecified),-17%[9.22 µM],nt,3%,13%,nt,12%[10 µM]
CCN1CCN(c2ccc(N=Cc3ccccc3O)cc2)CC1,nt,-2%,-5%,-6%,nt,nt
COc1ccc(S(=O)(=O)N(CC(=O)Nc2ccc(S(=O)(=O)N3CCOCC3)cc2)Cc2ccc(F)cc2)cc1,8%,?,5%,1%,-7%,-23%[10 µM]
Oc1c(C(c2ccccn2)N2CCCCC2)cc(Cl)c2cccnc12 (stereo unspecified),25µM*,?,?,nt,nt,-141%
CCS(=O)(=O)Nc1ccc(NC(C)=O)cc1,11%,8%,2%,4%,25µM*,-35%
CCOC(=O)c1sc(NC(=O)CSc2nc(C)cc(-c3ccccc3)n2)c(C#N)c1C,11%,3.2µM*,-6%,3%,7.1µM*,13%[10 µM]
